# The list is not random: actives were taken first. Their share in the collection is about 2.4%.
# D2 antagonist = HTS Assay for Allosteric Antagonists of the Human D2 Dopamine Receptor: Primary Screen for Antagonists. HEK293 TREx D2 cells, calcium flux, dopamine EC80. D(2) dopamine receptor (Homo sapiens), P14416. 2% of 340,000 active. inhibition, % at 10 µM. AID 485344, 2010; in the data active = inhibition above about 30%; inactive = below that, where a call was filed; note: 0% is about no effect
# Target sequence (P14416 whole entry, looked up): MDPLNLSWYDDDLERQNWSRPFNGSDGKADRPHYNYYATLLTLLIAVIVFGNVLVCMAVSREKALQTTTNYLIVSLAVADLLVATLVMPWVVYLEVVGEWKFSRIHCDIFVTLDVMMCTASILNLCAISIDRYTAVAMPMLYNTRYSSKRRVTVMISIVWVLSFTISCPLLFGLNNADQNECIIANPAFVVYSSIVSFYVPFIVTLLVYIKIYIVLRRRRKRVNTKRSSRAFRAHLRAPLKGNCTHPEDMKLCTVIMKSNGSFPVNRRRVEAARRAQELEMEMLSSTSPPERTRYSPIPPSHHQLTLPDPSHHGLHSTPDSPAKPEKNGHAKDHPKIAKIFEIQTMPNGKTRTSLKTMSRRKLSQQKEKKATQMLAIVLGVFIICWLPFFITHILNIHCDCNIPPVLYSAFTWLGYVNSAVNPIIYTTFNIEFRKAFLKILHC
#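 In this primary screen, negative modulation is detected by tracking calcium flux after an EC80 dopamine challenge in inducible HEK293 T-REx D2 cells preexposed to test compound for 180 s.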
# D2 ag-1 = Beta-Arrestin HTS for Positive Allosteric Modulators of the Human D2 Dopamine Receptor: Agonists | D(2) dopamine receptor (Homo sapiens), P14416 | DiscoveRx PathHunter D2 beta-arrestin, luminescence, 90 min; 100% = 57 uM dopamine signal | activation, % (test concentration not listed) | 0.084% of 360,000 active | AID 624465, 2012; in the data active = activation above about 40%; inconclusive = between about 15% and that limit
#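 DiscoveRx PathHunter D2 beta-arrestin cells (2,100/well) attached overnight, then compound-stimulated 90 min at 37 C in HBSS/10 mM HEPES/0.1% Tween-20 buffer; beta-galactosidase complementation read by luminescence after 1 h at ambient temperature. Dopamine 57 uM final (EC100) as control.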
# D2 PAM-1 = HTS Assay for Positive Allosteric Modulators of the Human D2 Dopamine Receptor: Primary Screen for Potentiators | D(2) dopamine receptor (Homo sapiens), P14416 | potentiation, % at 10 µM | HEK293 T-REx D2, calcium flux, EC20 dopamine potentiation | 0.34% of 340,000 active;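 active = potentiation over 3 SD above the plate norm, cut at about 30% in these data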; note: 0% is about no effect
#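 Tetracycline-induced HEK293 T-REx cells force-coupled to calcium signalling expressed D2; compounds were pin-added after a 10 s baseline, read kinetically 180 s, then an EC20 dopamine challenge followed with a further 180 s calcium read.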
# D2 ag-2 = HTS Assay for Allosteric Agonists of the Human D2 Dopamine Receptor: Primary Screen for Agonists; D(2) dopamine receptor (Homo sapiens), P14416; HEK293 T-REx D2 cells, calcium flux agonist mode; activation, % at 2 µM; 0.53% of 340,000 active;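 active = activation over 3 SD above normal in the single-dose calcium agonist read, cut at about 30% in these data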; note: 0% is about no effect
#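 Agonism is scored from calcium flux in a force-coupled, inducible HEK293 cell line expressing D2, read kinetically for 180 s after compound addition against dopamine controls.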
# D2 PAM-2 = Beta-Arrestin HTS for Positive Allosteric Modulators of the Human D2 Dopamine Receptor: Potentiators; D(2) dopamine receptor (Homo sapiens), P14416; DiscoveRx D2 beta-arrestin cells, luminescence, 90 min; 100% = 57 uM dopamine signal; potentiation, % (no concentration beside the values); 0.23% of 360,000 active; AID 624464, 2012; in the data active = potentiation above about 50%; inconclusive = mostly about 30% to 49%
#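 PathHunter D2 cells, attached overnight at 37 deg C, received compound in DMSO plus dopamine at EC20 (50 nM final) for 90 min at 37 deg C. Beta-arrestin recruitment was read as luminescence after 1 h with detection reagent at ambient temperature.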
# * hit, by the source's call; ? = inconclusive; . = no result given.
SMILES,D2 antagonist,D2 ag-1,D2 PAM-1,D2 ag-2,D2 PAM-2
O=C(Nc1cccc2c(=O)[nH][nH]c(=O)c12)c1ccc([N+](=O)[O-])cc1,.,-2.5,.,.,5.6
COc1ccc(C(=O)NCCc2cnc[nH]2)cc1OC,34.9*,-7.8,19.3,-0.6,-18.1
CCN(CC)c1ccc(NC(=O)C2CC(=O)N(Cc3ccccc3)C2)cc1 (stereo not drawn),0.8,3.7,2.9,-0.4,-1.4
CC1CCN(c2c([N+](=O)[O-])nn(-c3ccc4c(c3)OCCO4)[n+]2[O-])CC1,-2.0,9.9,1.4,0.1,75.2*
O=C(O)c1ccc2c(=O)n3c(nc2c1)/C(=C/c1ccc(C(F)(F)F)cc1)CC3,12.7,-0.8,-1.3,0.1,1.3
COc1cc(/C=C2/C(=N)N3C(SC)=NSC3=NC2=O)ccc1OC(=O)c1ccco1,-5.3,-7.2,-9.8,0.3,-8.1
O=C(CSc1cccc(C(F)(F)F)c1)Nc1ccc(Cl)cc1Cl,48.6*,0.6,-8.5,-0.2,8.7
Cc1ccc(N=Nc2c(=O)[nH]n3c(=O)cc(C)[nH]c23)cc1,14.1,-7.5,37.7*,0.7,-19.6
Cc1ccccc1N1CCN(CCCCN2C(=O)C3CCCN3C2=O)CC1 (stereo not drawn),58.9*,-3.6,-18.7,7.6,-31.5
COc1ccc([N+](=O)[O-])cc1C(=O)C(=O)c1ccccc1,-4.5,-6.2,18.2,-1.0,-4.7
CCCOc1ccc(C(=O)NCC(c2cccs2)N(C)C)cc1OC (stereo not drawn),-6.3,-2.6,-19.0,-1.2,-35.2
Cc1nc(NS(=O)(=O)c2ccccc2)sc1NC(=O)Nc1ccc(Cl)cc1,-18.2,5.7,-16.0,0.9,-3.4
Cc1nnc(SCc2cnc(-c3ccc(C(C)C)cc3)s2)n1C,66.5*,-3.2,1.4,-1.9,2.5
Cc1cc(C)cc(C(=O)Nc2c(C(=O)Nc3ccccc3F)oc3ccccc23)c1,.,.,6.2,-0.9,.
Cc1cccc(N2CCN(Cc3nc(-c4ccccc4Cl)oc3C)CC2)n1,39.5*,3.3,-5.3,1.7,-6.8
CC1CCCN(c2cc(N(C)CCO)c([N+](=O)[O-])c3nonc23)C1 (stereo not drawn),-7.2,-2.2,40.1*,-0.3,-5.1
Cc1nn(C(=O)c2cccc([N+](=O)[O-])c2C)c(C)c1S(=O)(=O)N1CCOCC1,.,.,8.4,-0.9,.
O=C(NCc1ccc(F)cc1)c1ccc2c(c1)N(Cc1c(F)cccc1Cl)C(=O)CS2,.,.,-7.4,0.2,.
O=C(NCCCN1CCN(c2cccc(Cl)c2)CC1)C1(S(=O)(=O)c2ccc(Cl)cc2)CC1,34.6*,-0.2,-18.2,15.1,-38.2
Cc1ccc(OCCNCC(O)COc2ccccc2)cc1 (stereo not drawn),45.2*,0.5,-23.8,0.4,-13.6
O[Si](CCCN1CCCCC1)(c1ccc(F)cc1)C1CCCCC1 (stereo not drawn),124.3*,-3.3,-27.5,1.2,-26.0
Cc1cccc(N2CCN(C(=O)CCS(=O)(=O)c3ccc4c(c3)oc(=O)n4C)CC2)c1C,15.2,3.8,-10.0,3.5,-17.8
CCN1CCN(Cc2ccc(OCc3ccccc3)cc2)CC1,-13.0,-3.0,31.7*,-1.8,-11.4
NC(=O)c1ccccc1NC(=O)CN1CCOCC1,31.4*,-1.1,13.5,-1.1,-0.9
COC(=O)CC1C(=O)NCCN1C(=O)CSc1nc2cc(Cl)ccc2o1 (stereo not drawn),-3.5,1.4,-7.5,0.0,-22.2
SMILES,D2 antagonist,D2 ag-1,D2 PAM-1,D2 ag-2,D2 PAM-2
CCN1CCC(NC(=O)Nc2cccc(C(F)(F)F)c2)CC1,36.7*,-1.7,-4.4,-0.2,-22.2
O=C(CN(CCCN1CCOCC1)C(=O)Cn1nnc(-c2ccc(F)cc2)n1)NC1CCCCC1,1.5,-3.8,-9.7,0.8,-13.9
Cc1occc1C(=O)NNC(=O)c1ccccc1C(=O)O,30.7*,-1.2,-10.8,-0.6,-1.4
COC(=O)c1cc(NC(=O)CN2CCOCC2)cc(C(=O)OC)c1,-1.9,-3.5,-7.3,6.8,5.3
COc1ccc(S(=O)(=O)Nc2ccc3c(c2)N(C(C)=O)CCC3)cc1OC,33.8*,3.4,16.7,-0.3,-2.2
C=CCN(c1ccc(C(=O)Nc2cccc([N+](=O)[O-])c2)cc1)S(C)(=O)=O,37.2*,1.8,-29.3,0.3,-16.5
Cc1ccccc1SCC(=O)Nc1cc(S(=O)(=O)N2CCOCC2)ccc1N1CCOCC1,.,4.3,-10.3,.,-1.1
Cc1ccc(-n2ncc3c(=O)[nH]c(SCC(=O)NCC4CCCO4)nc32)cc1 (stereo not drawn),.,0.2,.,.,-1.9
CCN(CC)CCn1c(=S)[nH]c2cc(C(=O)NCc3ccc(C)cc3)ccc2c1=O,36.4*,-0.2,-12.0,-0.4,-14.2
Cc1ccc(C)c(NC(=O)Cn2c(=O)n(Cc3ccco3)c(=O)c3ccc(C(=O)NC4CCCC4)cc32)c1,.,.,-6.2,0.3,.
COc1ccc(CN2CCN(Cc3c[nH]c4ccccc34)CC2)cc1OC,.,-2.9,.,.,-28.3
CCOC(=O)N1CCN(C(=O)c2ccc(NS(=O)(=O)c3ccc(F)cc3)cc2)CC1,28.8,2.0,-3.7,-1.2,?
CC(C)(C)CC(C)(C)c1ccc(O)c(CN2CCN(CCC#N)CC2)c1,4.2,-0.9,-3.6,-0.1,-19.3
CCN(Cc1ccccc1)C(=O)Cn1c(=O)oc2cc(S(=O)(=O)N3CCCCCC3)ccc21,.,.,11.4,-1.2,.
Cc1ccc(Cn2cc(S(=O)(=O)c3ccc(C(C)C)cc3)c(=O)c3cc4c(cc32)OCO4)cc1,36.1*,-2.8,7.6,0.1,5.5
Cc1cc(C)cc(NS(=O)(=O)c2cc(Br)cnc2N)c1,31.8*,1.5,2.1,-0.2,3.2
CC1CCN(CCOc2ccccc2-c2ccccc2)CC1,75.0*,-5.2,-15.2,-0.2,-13.9
CCN1C(=O)[C@H]2[C@@H](c3ccc(C(F)(F)F)cc3)N[C@]3(CCCN(Cc4ccccc4)C3=O)[C@H]2C1=O,.,-9.9,.,.,-3.7
CC1O[C@@H](OC2C(COC3OC(CO)C(O)[C@H](O)C3O)OC(OC3CC[C@]4(C)C(CC[C@@]5(C)[C@@H]4CC=C4[C@@H]6CC(C)(C)CC[C@]6(CO)C(O)C[C@]45C)C3(C)C)C(O)C2O)C(O)C(O)C1O (stereo partly drawn),.,-0.1,.,.,-52.2
COc1ccc(O)c(N)c1,-18.6,.,43.2*,1.1,.
COc1ccc(Br)cc1S(=O)(=O)n1nc(C)cc1C,.,-0.7,-1.2,.,-2.0
Cc1cccc(-c2nc3ccccc3n3c(-c4ccccc4)c4c(=O)n(C)c(=O)n(C)c4c23)c1,.,.,13.1,0.4,.
CC[C@]12C(=O)N(C)C[C@H]([C@@H]3C(=O)N(C)C(=O)[C@@H]31)N2C(=O)c1ccc(Br)cc1,.,-1.5,.,.,-8.0

# Screening data from PubChem.
